# Sm TGR block: qHTS Assay for the Inhibitors of Schistosoma Mansoni Peroxiredoxins | purified TGR, DTNB reduction, TNB absorbance 405 nm | Potency, µM (top dose mostly 114 µM), most hits filed as inhibitors | 360,000 compounds, 3% hits | AID 485364, 2010; note: nearly all actives have a fitted effect of over 60% in size
#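 Kinetic colorimetric format: TGR-catalysed, NADPH-driven DTNB reduction monitored via TNB absorbance. Enzyme dispensed at 20 nM; compound exposure 15 min at room temperature before reaction start.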
# TbPYK inhibitor: qHTS of Trypanosoma Brucei Inhibitors; pyruvate kinase (Trypanosoma brucei), Q57TT1; AID 624173, 2012; 410,000 compounds, 0.12% hits; TbPYK enzyme, Kinase-Glo Plus ATP luminescence, 45 min; Potency, µM (series often up to 76.8 µM), usual class: inhibitors; note: nearly all actives have a fitted effect of over 50% in size
#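 Readout: single end-point luminescence (Kinase-Glo Plus, 10 min). Reaction conditions were TbPYK/substrate plus 130 uM ADP, 45 min at RT, pH 7.2 TEA buffer. No-enzyme wells served as controls, and data were normalized before concentration-response fitting.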
# LmPK inh: qHTS Assay for Inhibitors of Leishmania Mexicana Pyruvate Kinase (LmPK). Q27686. purified LmPK, Kinase-Glo ATP luminescence, 1 h. Potency, µM (top dose mostly 57.5 µM), most hits filed as inhibitors. 290,000 compounds, 0.37% hits
# Target sequence (Q27686 whole entry, looked up): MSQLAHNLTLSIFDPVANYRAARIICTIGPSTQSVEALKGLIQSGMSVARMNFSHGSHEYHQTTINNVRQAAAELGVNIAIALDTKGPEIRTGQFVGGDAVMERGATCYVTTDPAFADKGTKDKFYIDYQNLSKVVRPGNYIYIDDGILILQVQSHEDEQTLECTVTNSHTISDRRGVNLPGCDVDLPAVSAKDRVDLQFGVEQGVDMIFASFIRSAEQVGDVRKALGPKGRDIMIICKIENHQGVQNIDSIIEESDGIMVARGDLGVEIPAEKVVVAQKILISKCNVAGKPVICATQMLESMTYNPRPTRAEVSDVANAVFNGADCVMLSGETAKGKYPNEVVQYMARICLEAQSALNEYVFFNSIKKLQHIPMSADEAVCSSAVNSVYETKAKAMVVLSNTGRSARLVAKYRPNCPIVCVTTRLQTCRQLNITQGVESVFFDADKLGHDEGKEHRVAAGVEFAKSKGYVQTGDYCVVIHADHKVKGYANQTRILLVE
#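 ATP generated from ADP (0.1 mM) and PEP (0.5 mM) by 0.1 nM LmPK over 1 h at room temperature (pH 7.2 imidazole buffer) was detected by coupled luciferase luminescence. Values were normalized to uninhibited and no-enzyme wells.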
# AMA1 RON2 block: qHTS for Inhibitors of AMA1-RON; Towards Development of Antimalarial Drug Lead: Primary Screen | Plasmodium falciparum AMA1 (3D7) - RON2 peptide interaction | AlphaScreen AMA1-biotinylated RON2 peptide binding | Potency, µM (doses to about 58.2 µM), actives largely listed as inhibitors | 360,000 compounds, 0.2% hits | AID 720542, 2013; note: nearly all actives have a fitted effect of over 45% in size
#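 AMA1 (3D7) with his tag at 25 nM final met compounds first, then biotinylated RON2 peptide at 25 nM; detection used donor plus acceptor beads, 10 µg/mL apiece, read by AlphaScreen after 30 min at room temperature.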
# RE007 growth inh: qHTS Assay for Inhibitors of the HIV-1 protein Vpr | S. pombe RE007 Vpr strain, BacTiter-Glo ATP luminescence, 24 h | Potency, µM (series often up to 92.2 µM), usual class: inhibitors | 360,000 compounds, 0.21% hits | AID 651644, 2012; active = well fitted falling curve with a large enough effect; inconclusive = small, poorly fitted or top-dose-only effect; inactive = no such curve, though single readings can be large or run the other way; note: nearly all actives have a fitted effect of over 50% in size
#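 Fission yeast RE007 carrying one integrated HIV-1 vpr copy, seeded at OD 0.01 in PMG+AL medium with 23 nL pinned compound. Grown 24 h at 30 degrees; viability read by BacTiter-Glo luminescence after 5 min.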
# A number is an active result; - = inactive; ? = inconclusive; . = no result shown; [ ] = another dose, or the depositor's remark. A selection: hits, their analogues and other compounds. The true share with any hit is near 3.2%. Unless noted, calls come from the whole dose curve; as a rule, active = well fitted curve in the direction sought with a large enough effect; inconclusive = small, poorly fitted or top-dose-only effect, or another doubt; inactive = no such curve, though single readings can be large; an effect the other way counts as inactive or inconclusive.
SMILES,Sm TGR block,TbPYK inhibitor,LmPK inh,AMA1 RON2 block,RE007 growth inh
O=C(c1ccc(Nc2nc3ccccc3n3nnnc23)cc1)N1CCN(c2ccc(F)cc2)CC1,-,-,.,.,.
COc1ccc(-c2nc3ccc(C4=C(C)CC(=O)NN4)cc3[nH]2)cc1,.,-,.,.,.
O=C(O)/C(=C\c1ccco1)NC(=O)c1ccccc1,-,-,-,-,-
N/C(=N\OC(=O)c1ccc2c(c1)OCO2)c1ccc(Cl)cc1,-,-,-,-,?
Cc1cc(NC(=O)CCl)on1,16µM,-,-,-,-
CCOC(=O)c1ccc(CC(=O)c2oc3cc(O)ccc3c2C)o1,28µM,-,-,-,-
Cc1ccccc1NC(=O)C1c2cccc[n+]2CC(=O)N1c1c(C)cccc1C (stereo not drawn),45µM,?,-,-,-
Cn1c(=O)c2c(ncn2CC(=O)N/N=C/C(Cl)=C/c2ccccc2)n(C)c1=O,-,-,-,-,-
CN1CCN(Cc2cc(COCc3ccccc3)c3cccnc3c2O)CC1,25µM,-,-,-,-
COc1ccc(/C=C2/CCCC(C(=O)C(F)(F)F)=C2O)cc1OC,?,-,-,-,-
COC(=O)c1c(N2C(=O)CC(Sc3ccccc3C(=O)O)C2=O)sc(C)c1C (stereo not drawn),4.47µM,-,-,-,-
CCOC(=O)CC(c1ccc(N)cc1)n1c(C)ccc1C (stereo not drawn),?,-,-,-,-
O=C(O)CCc1ccc(-c2ccccc2)n1-c1cccc(O)c1,14µM,-,-,-,-
O=[N+]([O-])c1c(O)c(Cl)cc(Cl)c1Cl (tested in a mixture with another compound),.,-,.,-,-
CC(C)(C)OC(=O)N[C@@H](Cc1ccccc1)c1nnc(S(=O)(=O)Cc2cccc(F)c2)o1,0.4µM,-,-,-,?
CC(C)C(=O)c1cc2c(cc1NC(=O)c1ccccc1F)OCCO2,-,-,.,.,.
COc1ccccc1NC(=O)c1nc(S(=O)(=O)Cc2ccccc2)ncc1Cl,10µM,-,-,-,-
N#C/C(=C\c1ccc(Sc2nc3ccccc3[nH]2)o1)c1ccccc1,-,-,-,-,-
CCOc1ccc(NC(=O)CC2C(=O)N(c3ccccc3)C(=O)N2C2CCCC2)cc1 (stereo not drawn),50µM,-,.,.,.
CCCCCCNC(=O)c1cc(-c2ccco2)nc2ccccc12,3.2µM,-,-,-,-
Fc1ccc(C(Nc2ccccc2Cl)c2nnc(-c3ccccc3Cl)o2)cc1 (stereo not drawn),-,-,.,.,.
COc1ccc(NC(=S)Nc2cccc3cnccc23)cc1,56µM,-,-,-,-
Cc1nc2ncnn2c(C)c1CCC(=O)NCCCN1CCN(c2cccc(Cl)c2)CC1,79µM,-,-,-,-
COc1cc(/C=N/N(C)c2ccccc2)cc(Cl)c1O,-,-,-,-,28.2µM
COc1ccc(/C=C(/NC(=O)c2ccco2)C(=O)NCc2ccco2)cc1,.,-,.,-,-
SMILES,Sm TGR block,TbPYK inhibitor,LmPK inh,AMA1 RON2 block,RE007 growth inh
NC(=O)c1nsc(C(=O)N(c2cccc(F)c2)C(C(=O)NCC2CCCO2)c2c[nH]c3ccccc23)c1N (stereo not drawn),17.8µM,-,-,-,-
Cc1ccc2cc3cc(C(=O)NCCCN4CCCC4)oc3nc2c1,-,-,-,-,-
O=C(O)/C=C/c1nc(-c2ccccc2)n2ccccc12,2.5µM,-,-,-,-
O=c1ccc2c(o1)/C(=C/C=C(Cl)Cl)CCC2,22.4µM,-,-,-,-
C/C(=N\OCc1nc2ccccc2c(=O)n1/N=C/c1cc([N+](=O)[O-])ccc1O)c1ccccc1,35µM,-,-,-,-
CC#CCN1C(=O)N[C@@H](c2ccccc2)C(C(=O)OC)=C1C,.,-,-[11.5 µM],-,-
O=C(CC1SC2=NCCN2C1=O)Nc1ccc(Br)cc1 (stereo not drawn),-,-,-,-,-
CCOc1ccccc1N1C(=O)CC(Nc2ccc(N3CCOCC3)cc2)C1=O (stereo not drawn),17.8µM,-,-,-,-
Cc1cc(C)c(NC(=O)C2CCN(C(=O)N3CC(C)Oc4ccc(Cl)cc43)CC2)c(C)c1 (stereo not drawn),-,-,.,.,.
C=CCN1CC[C@]23c4c5ccc(O)c4OC2[C@H](O)CC[C@@]3(O)[C@H]1C5 (stereo partly drawn),.,-,.,-,-
CCOC(=O)N1CCN(C2CC(=O)N(c3ccc(C)cc3)C2=O)CC1 (stereo not drawn),?,-,-,-,-
CNC(C)Cc1ccccc1Sc1ccc(O)cc1 (stereo not drawn),-,-,-,-,-
Cn1cc(C(=O)O)c(=O)c2cc(S(=O)(=O)N3CCCCC3)ccc21,-,-,.,.,.
CCCCCNC(=O)C1CCC(Cn2c(=O)c3sccc3n(CC)c2=O)CC1 (stereo not drawn),-,-,.,.,.
Cc1nc2sccn2c(=O)c1S(=O)(=O)NCc1ccc(F)cc1,-,-,.,.,.
CC(=O)Nc1ccc(NC(=O)c2nc(S(=O)(=O)Cc3cccc(C)c3)ncc2Cl)cc1,7.08µM,-,-,-,-
CC1(C)CC(=O)C(C2C3=C(CC(C)(C)CC3=O)Oc3ccccc32)C(=O)C1 (stereo not drawn),5.01µM,-,-,-,-
O=S(=O)(O)OCC1OC(COS(=O)(=O)O)(C2(OS(=O)(=O)O)OC(CO)C(OS(=O)(=O)O)C(OS(=O)(=O)O)C2OS(=O)(=O)O)C(OS(=O)(=O)O)C1OS(=O)(=O)O (stereo not drawn),.,-,.,.,.
CSc1cccc(NC(=O)C2CCN(S(=O)(=O)c3ccc4c(c3)CCCN4C(=O)C3CCC3)CC2)c1,-,-,.,.,.
CN(C)C(=O)CN1CCN(C(=O)CCl)CC1,45µM,-,-,-,-
CC(=O)OCCNc1cc(SCc2ccco2)c2nonc2c1[N+](=O)[O-],-,-,-,-,.
Cc1ccc(Cl)cc1NC(=O)C1CCN(S(=O)(=O)c2cccc3nonc23)CC1,-,-,.,.,.
CCOc1cnn(-c2cc(Oc3ccc(C)cc3)ncn2)c(=O)c1Cl,-,-,-,-,?
COc1ccc(CCNC(=O)c2ccc3c(c2)N(Cc2ccccc2Cl)C(=O)c2ccccc2S3)cc1OC,-,-,.,.,.
COC(=O)c1ccccc1NC(=O)c1nc(S(=O)(=O)Cc2cccc(C)c2)ncc1Cl,?,-,.,.,.
COc1ccccc1-n1c(O)c(/C=N/NC(=S)Nc2ccccc2)c(=O)[nH]c1=S,11µM,?,-,-,-
CCCOc1ccc(/C(O)=C2/C(=O)C(=O)N(CCN(C)C)C2c2ccco2)cc1 (stereo not drawn),45µM,-,-,-,-
Cc1c(/C(O)=C2\C(=O)C(=O)N(CCN(C)C)C2c2ccccc2)cnn1-c1ccccc1 (stereo not drawn),13µM,-,-,-,-
N/C(=N\OC(=O)c1ccc2c(c1)OCO2)c1ccncc1,-,-,25µM,-,-
COc1ccc(-c2ccc(CCC(=O)O)n2-c2ccccc2C(F)(F)F)cc1,?,-,.,.,.
